From PubChem BioAssay AID1159580 (chemical genetic matrix, 2015)
Values joined by “and” are separate entries in the source; they are usually repeats but may differ in a detail not shown here. Equal values may be shown once. The whole screen tested about 5,500 compounds, of which about 2,000 (36%) were called active. Roughly 18% stayed inconclusive and do not appear here. Rule as the data show it: active = normalized growth mostly below about 0.91 (no sharp cut-off); inconclusive = no clear call, values can overlap the other calls; inactive = mostly above about 0.92. This is one part of the list.

Assay: chemical genetic growth profiling, strain panel (AID 1159580);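 also: tested at 20 µM; growth read once vehicle control cultures reached saturation at 30 °C; 1 = growth at the plate median or of vehicle wells; lower values mean less growth of the strain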
Conditions: S. cerevisiae deletion strains, growth OD

Measured: normalized growth

CC(=O)OCC(=O)[C@@]1(O)CCC2C3CCC4=CC(=O)CC[C@]4(C)C3C(=O)C[C@@]21C (stereo not given in full)
inactive: locus YAL021C, strain ccr4, stronger effect = lower value 0.988 | locus YAL026C, strain drs2, stronger effect = lower value 1.01 | locus YAL030W, strain snc1, stronger effect = lower value 0.985 | locus YBL061C, strain skt5, stronger effect = lower value 0.965 | locus YBR009C, strain hhf1, stronger effect = lower value 0.998 | locus YBR021W, strain FUR4, stronger effect = lower value 1.01 | locus YBR023C, strain chs3, stronger effect = lower value 0.989 | locus YBR171W, strain sec66, stronger effect = lower value 0.969 | locus YBR229C, strain ROT2, stronger effect = lower value 1.01 | locus YBR231C, strain swc5, stronger effect = lower value 0.951 | locus YBR279W, strain paf1, stronger effect = lower value 0.997 | locus YCL011C, strain gbp2, stronger effect = lower value 1.01 | locus YCL016C, strain dcc1, stronger effect = lower value 1.02 | locus YCL029C, strain bik1, stronger effect = lower value 1.03 | locus YCL061C, strain MRC1, stronger effect = lower value 0.982 | locus YCL069W, strain vba3, stronger effect = lower value 0.98 | locus YCR088W, strain abp1, stronger effect = lower value 0.98 | locus YDL005C, strain med2, stronger effect = lower value 0.973 | locus YDL035C, strain GPR1, stronger effect = lower value 1 | locus YDL040C, strain nat1, stronger effect = lower value 0.963 | locus YDL074C, strain BRE1, stronger effect = lower value 1.01 | locus YDL101C, strain DUN1, stronger effect = lower value 1.01 | locus YDL134C, strain PPH21, stronger effect = lower value 1 | locus YDL185W, strain tfp1, stronger effect = lower value 1.03 | locus YDL192W, strain arf1, stronger effect = lower value 1.03 | locus YDR001C, strain nth1, stronger effect = lower value 0.974 | locus YDR069C, strain doa4, stronger effect = lower value 0.98 | locus YDR101C, strain arx1, stronger effect = lower value 1.02 | locus YDR137W, strain rgp1, stronger effect = lower value 1 | locus YDR159W, strain sac3, stronger effect = lower value 0.963 | locus YDR162C, strain NBP2, stronger effect = lower value 1.01 | locus YDR195W, strain ref2 0.913 | locus YDR297W, strain sur2, stronger effect = lower value 0.989 | locus YDR318W, strain mcm21, stronger effect = lower value 1.01 | locus YDR334W, strain swr1, stronger effect = lower value 0.968 | locus YDR335W, strain msn5, stronger effect = lower value 0.969 | locus YDR388W, stronger effect = lower value 1.03 | locus YDR392W, strain spt3, stronger effect = lower value 1.04 | locus YDR502C, strain sam2, stronger effect = lower value 1.04 | locus YEL003W, strain gim4, stronger effect = lower value 0.968 | locus YEL037C, strain rad23, stronger effect = lower value 0.976 | locus YEL061C, strain CIN8 (second series), stronger effect = lower value 0.983 | locus YEL061C, strain CIN8, stronger effect = lower value 1.01 | locus YER015W, strain faa2, stronger effect = lower value 0.992 | locus YER016W, strain bim1, stronger effect = lower value 0.988 | locus YER110C, stronger effect = lower value 1.04 | locus YER111C, strain swi4, stronger effect = lower value 0.971 | locus YER155C, strain BEM2 (second series), stronger effect = lower value 0.97 | locus YER155C, strain BEM2, stronger effect = lower value 1 | locus YER167W, strain BCK2, stronger effect = lower value 1.01 | locus YFR010W, strain ubp6, stronger effect = lower value 0.977 | locus YGL078C, strain dbp3, stronger effect = lower value 1.03 | locus YGL086W, strain mad1, stronger effect = lower value 0.994 | locus YGL167C, strain pmr1, stronger effect = lower value 0.952 | locus YGL173C, strain kem1, stronger effect = lower value 0.955 | locus YGL227W, strain vid30, stronger effect = lower value 0.983 | locus YGL240W, strain doc1, stronger effect = lower value 0.962 | locus YGL248W, strain PDE1, stronger effect = lower value 1.02 | locus YGL253W, strain hxk2, stronger effect = lower value 0.981 | locus YGR135W, strain pre9, stronger effect = lower value 1.03 | locus YGR252W, strain gcn5, stronger effect = lower value 1.05 | locus YHR013C, strain ard1, stronger effect = lower value 0.991 | locus YHR027C, strain rpn1, stronger effect = lower value 1 | locus YHR030C, strain SLT2, stronger effect = lower value 1 and 0.999 | locus YHR079C, strain IRE1 (second series), stronger effect = lower value 1.03 | locus YHR079C, strain IRE1, stronger effect = lower value 0.996 | locus YHR094C, strain hxt1, stronger effect = lower value 1.02 | locus YHR129C, strain ARP1, stronger effect = lower value 1 | locus YHR142W, strain chs7, stronger effect = lower value 0.978 | locus YHR200W, strain rpn10, stronger effect = lower value 1.03 | locus YIL066C, strain RNR3, stronger effect = lower value 1.01 | locus YIL073C, strain SPO22, stronger effect = lower value 1.06 | locus YIL125W, strain kgd1, stronger effect = lower value 1.02 | locus YIR030C, strain dcg1, stronger effect = lower value 1.03 | locus YJL092W, strain hpr5, stronger effect = lower value 0.968 | locus YJL095W, strain BCK1 (second series), stronger effect = lower value 0.992 | locus YJL095W, strain BCK1, stronger effect = lower value 1.02 | locus YJL115W, strain asf1, stronger effect = lower value 0.985 | locus YJL129C, strain trk1, stronger effect = lower value 0.922 | locus YJL134W, strain LCB3, stronger effect = lower value 1.01 | locus YJL154C, strain vps35, stronger effect = lower value 0.963 | locus YJL164C, strain tpk1, stronger effect = lower value 1 | locus YJL166W, strain qcr8, stronger effect = lower value 0.966 | locus YJL168C, strain set2, stronger effect = lower value 1.03 | locus YJL187C, strain SWE1 (second series), stronger effect = lower value 1.01 | locus YJR043C, strain POL32, stronger effect = lower value 0.993 | locus YJR066W, strain TOR1, stronger effect = lower value 0.973 | locus YJR075W, strain HOC1, stronger effect = lower value 1.01 | locus YKL009W, strain mrt4, stronger effect = lower value 1.02 | locus YKL068W, stronger effect = lower value 1.02 | locus YKL085W, strain MDH1 (second series), stronger effect = lower value 1.02 | locus YKL085W, strain MDH1, stronger effect = lower value 1.02 | locus YKL160W, strain elf1, stronger effect = lower value 0.961 | locus YKR001C, strain vps1, stronger effect = lower value 1.04 | locus YKR026C, strain gcn3, stronger effect = lower value 0.974 | locus YKR091W, strain srl3, stronger effect = lower value 0.974 | locus YLL001W, strain dnm1, stronger effect = lower value 0.93 | locus YLL026W, stronger effect = lower value 0.994 | locus YLL041C, strain sdh2, stronger effect = lower value 0.98 | locus YLR027C, strain aat2, stronger effect = lower value 0.961 | locus YLR039C, strain RIC1, stronger effect = lower value 1 | locus YLR058C, strain SHM2, stronger effect = lower value 1.01 | locus YLR102C, strain apc9, stronger effect = lower value 1.03 | locus YLR113W, strain HOG1, stronger effect = lower value 0.986 | locus YLR221C, strain rsa3, stronger effect = lower value 1.01 | locus YLR258W, strain gsy2, stronger effect = lower value 0.995 | locus YLR262C, strain YPT6 (second series), stronger effect = lower value 0.951 | locus YLR262C, strain YPT6, stronger effect = lower value 1.05 | locus YLR268W, strain sec22, stronger effect = lower value 1.04 | locus YLR320W, strain mms22, stronger effect = lower value 0.993 | locus YLR330W, strain CHS5, stronger effect = lower value 1.01 | locus YLR342W, strain FKS1 (second series), stronger effect = lower value 0.987 | locus YLR342W, strain FKS1, stronger effect = lower value 0.963 | locus YLR357W, strain rsc2, stronger effect = lower value 0.974 | locus YLR370C, strain arc18, stronger effect = lower value 0.973 | locus YLR371W, strain rom2, stronger effect = lower value 1.02 | locus YLR384C, strain iki3, stronger effect = lower value 0.974 | locus YLR418C, strain cdc73, stronger effect = lower value 1.08 | locus YML016C, strain PPZ1, stronger effect = lower value 1.01 | locus YML032C, strain rad52, stronger effect = lower value 1.04 | locus YML120C, strain ndi1, stronger effect = lower value 0.967 | locus YML124C, strain tub3, stronger effect = lower value 1.03 | locus YMR058W, strain fet3, stronger effect = lower value 0.971 | locus YMR078C, strain ctf18, stronger effect = lower value 1.04 | locus YMR125W, strain sto1, stronger effect = lower value 0.988 | locus YMR129W, stronger effect = lower value 0.991 | locus YMR205C, strain PFK2, stronger effect = lower value 0.983 | locus YMR223W, strain ubp8, stronger effect = lower value 1.04 | locus YMR231W, strain pep5, stronger effect = lower value 0.972 | locus YMR263W, strain SAP30, stronger effect = lower value 1.01 | locus YMR307W, strain GAS1, stronger effect = lower value 0.923 | locus YNL067W, strain RPL9B, stronger effect = lower value 1.01 | locus YNL071W, strain lat1, stronger effect = lower value 1.01 | locus YNL153C, strain GIM3, stronger effect = lower value 1.01 | locus YNL183C, strain NPR1, stronger effect = lower value 0.953 | locus YNL209W, strain ssb2, stronger effect = lower value 0.998 | locus YNL233W, strain BNI4, stronger effect = lower value 1.01 | locus YNL248C, strain rpa49, stronger effect = lower value 1 | locus YNL250W, strain rad50, stronger effect = lower value 1.05 | locus YNL271C, strain bni1, stronger effect = lower value 1.04 | locus YNL298W, strain CLA4, stronger effect = lower value 1.02 | locus YNL307C, strain MCK1, stronger effect = lower value 1.02 | locus YNL322C, strain KRE1 (second series), stronger effect = lower value 0.969 | locus YNL322C, strain KRE1, stronger effect = lower value 1.01 | locus YNR049C, strain mso1, stronger effect = lower value 0.977 | locus YNR052C, strain pop2, stronger effect = lower value 1.02 | locus YOL012C, strain htz1 1.93 | locus YOL147C, strain pex11, stronger effect = lower value 1.04 | locus YOR001W, strain rrp6, stronger effect = lower value 0.951 | locus YOR061W, strain CKA2, stronger effect = lower value 1.01 | locus YOR069W, strain VPS5, stronger effect = lower value 1.01 | locus YOR070C, strain gyp1, stronger effect = lower value 0.993 | locus YOR080W, strain dia2, stronger effect = lower value 0.956 | locus YOR083W, strain WHI5, stronger effect = lower value 0.959 | locus YOR106W, strain vam3, stronger effect = lower value 0.966 | locus YOR136W, strain idh2, stronger effect = lower value 1.03 | locus YOR144C, strain elg1, stronger effect = lower value 1.02 | locus YOR184W, strain ser1, stronger effect = lower value 1.05 | locus YOR231W, strain MKK1, stronger effect = lower value 0.995 | locus YOR265W, strain rbl2, stronger effect = lower value 0.991 | locus YOR270C, strain vph1, stronger effect = lower value 0.978 | locus YOR290C, strain snf2, stronger effect = lower value 1.01 | locus YOR316C, strain cot1, stronger effect = lower value 1.03 | locus YPL051W, strain arl3, stronger effect = lower value 0.989 | locus YPL055C, strain LGE1, stronger effect = lower value 1 | locus YPL078C, strain atp4, stronger effect = lower value 0.933 | locus YPL106C, strain sse1, stronger effect = lower value 1.02 | locus YPL240C, strain hsp82, stronger effect = lower value 0.984 | locus YPL241C, strain CIN2, stronger effect = lower value 1 | locus YPL256C, strain CLN2, stronger effect = lower value 0.962 | locus YPR119W, strain clb2, stronger effect = lower value 1.03 | locus YPR141C, strain kar3, stronger effect = lower value 1.04 | locus YPR163C, strain tif3, stronger effect = lower value 1.05 | locus YPR167C, strain met16, stronger effect = lower value 1.03 | strain wtn01, stronger effect = lower value 1.04
